Source: PubChem BioAssay (National Center for Advancing Translational Sciences (NCATS))
Luc counter – Kinase-Glo luciferase inhibition (counter-screen). Potency, µM (doses to about 38.3 µM), without a hit: at the highest dose activity change, negative = inhibition, actives largely listed as inhibitors. 200,000 tested, 0.28% active. Q27757. Kinase-Glo luciferase, ATP luminescence, 8 min; note: % is set by controls: 0 for no effect and ±100 for the full control effect; nearly all actives have a fitted effect of over 60% in size
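Substrate mix (final 50 mM imidazole pH 7.2, 50 mM KCl, 7 mM MgCl2, 10 uM ATP, 0.01% Tween 20, 0.05% BSA) plus pin-tool compound, then Kinase-Glo detection mix; 8 min ambient, luminescence read.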
FLuc counter – inhibits or activates purified firefly luciferase, miR-21 counter-screen | purified FLuc, Km substrates, luminescence inhibition | Potency, µM (top dose mostly 57.5 µM), for inactives: at the highest dose activity change, negative = inhibition, actives largely listed as inhibitors | 360,000 tested, 6.9% active;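 note: plate controls were vehicle for no effect and reference inhibitor for full effect; nearly all actives have a fitted effect of over 55% in size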
Target sequence (P08659 whole entry, looked up): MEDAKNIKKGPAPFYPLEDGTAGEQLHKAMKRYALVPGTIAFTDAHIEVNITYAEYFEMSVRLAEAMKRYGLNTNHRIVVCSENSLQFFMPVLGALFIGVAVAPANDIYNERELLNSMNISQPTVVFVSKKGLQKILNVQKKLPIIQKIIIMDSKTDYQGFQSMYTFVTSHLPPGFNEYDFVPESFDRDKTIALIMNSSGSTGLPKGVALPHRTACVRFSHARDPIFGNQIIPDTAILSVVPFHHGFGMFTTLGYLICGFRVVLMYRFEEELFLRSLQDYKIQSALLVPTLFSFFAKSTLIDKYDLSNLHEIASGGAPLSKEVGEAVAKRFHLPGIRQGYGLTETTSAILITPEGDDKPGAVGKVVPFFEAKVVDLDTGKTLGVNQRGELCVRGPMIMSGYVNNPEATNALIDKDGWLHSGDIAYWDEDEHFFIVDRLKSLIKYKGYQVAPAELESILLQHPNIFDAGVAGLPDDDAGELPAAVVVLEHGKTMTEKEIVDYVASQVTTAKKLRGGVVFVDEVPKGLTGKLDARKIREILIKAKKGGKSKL
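Biochemical qHTS of compounds, final roughly 60 µM downward over six points, against 10 nM purified firefly luciferase using Km concentrations of substrates (10 uM D-luciferin, 10 uM ATP) in Tris acetate pH 7.5 buffer; luminescence output.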
Rab9 promoter act – activates the Rab9 promoter | Huh7 Rab9 promoter-luciferase reporter, luminescence, 24 h | Potency, µM (top dose mostly 9.22 µM), without a hit: top-dose activation, negative = inhibition, usual class: activators | 320,000 tested, 2.8% active | AID 485297; note: % of control where 0% means no effect; nearly all actives have a fitted effect of over 60% in size
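Huh7 cells stably carrying Rab9 promoter–luciferase reporter, plated 1500 cells/well, compound added after 2 h and incubated 24 h at 37 °C; luciferase luminescence then read after 10 min with detection reagent.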
NPC1 prom act – activators of NPC1 promoter | Huh7 NPC1 promoter luciferase reporter, 24 h | Potency, µM (series often up to 9.22 µM), for inactives: top-dose activation, hits mostly activators | 320,000 tested, 2.4% active | AID 485313; note: % of control where 0% means no effect; nearly all actives have a fitted effect of over 60% in size
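NPC1 promoter–luciferase Huh7 cells; 24 h compound; luminescence.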
SMN2 splice enh – increases expression of the SMN2 splice variant | HEK293 SMN2-luciferase splicing reporter, luminescence, 30-36 h | Potency, µM (doses to about 46.1 µM), for inactives: top-dose activity change, positive = activation, actives largely listed as activators | 210,000 tested, 2.8% active | AID 1458; note: % of control where 0% means no effect; nearly all actives have a fitted effect of over 55% in size
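qHTS luciferase splicing reporter: luminescence rises when SMN2 exon 7 is included in transfected HEK293 cells. Compound exposure lasted 30-36 h at 37C, with 4.5 mM final sodium butyrate as control, followed by a ONE-Glo read.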
ELG1 genotoxic – genotoxicity induction in ELG1-luciferase HEK293T cells | HEK293T ELG1-luciferase reporter, luminescence, 16 h | Potency, µM (titrated, usually from 46 µM), inactives show top-dose activity change, positive = activation, usual class: activators | 330,000 tested, 1.3% active | AID 504466; note: % of control where 0% means no effect; nearly all actives have a fitted effect of over 60% in size
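HEK293T cells expressing luciferase-tagged ELG1 were treated with compound or DMSO for 16 hr at 37°C. Luciferase activity was then read after 30 min with ONE-Glo at room temperature; rising signal flags genetic stress.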
* hit, by the source's call; [ ] = remark or other dose. A selection: hits, their analogues and other compounds. The true share with any hit is near 7.3%. Calls come from the whole dose curve; as a rule, active = well fitted curve in the direction sought with a large enough effect; inconclusive = small, poorly fitted or top-dose-only effect, or another doubt; inactive = no such curve, though single readings can be large; an effect the other way counts as inactive or inconclusive. Potency is the fitted concentration of half-maximal effect.

CCOc1ccc(NS(=O)(=O)c2ccc(C(=O)N3CCN(c4ncccn4)CC3)cc2)cc1 was read as Luc counter 6.3%, FLuc counter -12.3%, Rab9 promoter act -3.7%, NPC1 prom act -7.2%, SMN2 splice enh -83.0% and ELG1 genotoxic -12.0%.
Screening O=C(NC1CCCCC1)NC1CC2CCC(C1)N2C(=S)NCc1ccco1 (stereo unspecified) returned Luc counter 0.7%, FLuc counter 5.5%, Rab9 promoter act 0.1%, NPC1 prom act -0.1%, SMN2 splice enh -8.9% and ELG1 genotoxic -3.4%.
For COC(=O)c1cc(C(=O)OCC(=O)c2ccc3c(c2)NC(=O)CO3)cc([N+](=O)[O-])c1 the results were FLuc counter 2.4%, Rab9 promoter act 1.5%, NPC1 prom act 1.3% and ELG1 genotoxic -1.5%.
Screening O=C(Nc1nnc(CSCc2ccc(Cl)cc2)s1)c1cccc([N+](=O)[O-])c1 returned Luc counter -0.3%, FLuc counter -13.9%, Rab9 promoter act -2.2%, NPC1 prom act 5.6%, SMN2 splice enh -23.4% and ELG1 genotoxic -3.3%.
`Cc1ccc(O)c(-c2cc(-c3cccc(F)c3)n[nH]2)c1` gave Luc counter -3.9%, FLuc counter inconclusive, Rab9 promoter act -8.7%, NPC1 prom act -2.6%, SMN2 splice enh inconclusive and ELG1 genotoxic 9.9%.
Cc1ccc(NC(=O)c2ccc(OC(F)F)cc2)cc1S(=O)(=O)N(C)C was read as Luc counter -6.0%, FLuc counter 9.53µM*, Rab9 promoter act 0.3%, NPC1 prom act 8.1%, SMN2 splice enh -55.1% and ELG1 genotoxic 0.9%.
`CC(=O)N/C(=C/c1ccc2c(c1)OCO2)C(=O)Nc1ccccc1` gave Luc counter -1.8%, FLuc counter -2.8%, Rab9 promoter act -3.4%, NPC1 prom act -1.5%, SMN2 splice enh -1.1%[1.84 µM] and ELG1 genotoxic 4.8%.
For COCCNC(=O)NC(=O)CN1CCCc2ccccc21 the results were Luc counter -4.6%, FLuc counter 3.0%, Rab9 promoter act -1.8%, NPC1 prom act 1.0%, SMN2 splice enh -8.3% and ELG1 genotoxic -7.2%.
Cc1ccc(C(=O)c2coc3ccc(O)c(Cl)c23)cc1 was read as Luc counter -1.2%, FLuc counter 19µM*, Rab9 promoter act -1.6%, NPC1 prom act 15.6%, SMN2 splice enh -0.6% and ELG1 genotoxic inconclusive.
For Oc1ccc(-c2nc3ccccc3s2)c(O)c1 the results were FLuc counter 6.01µM*, Rab9 promoter act 3.98µM*, NPC1 prom act 2.82µM* and ELG1 genotoxic inconclusive.
For COc1cc(NC(=S)N2CCN(C(c3ccccc3)c3ccccc3)CC2)cc(OC)c1 the results were Luc counter 0.7%, FLuc counter -2.0%, Rab9 promoter act -13.6%, NPC1 prom act 2.1%, SMN2 splice enh 12.6µM* and ELG1 genotoxic -18.6%.
`CCOc1ccccc1NC(=O)C1C2CCC(O2)C1C(=O)O` (stereo unspecified) gave FLuc counter 2.2%, Rab9 promoter act -0.2%, NPC1 prom act -7.9% and ELG1 genotoxic inconclusive.
For CC1(C)OC(c2ccccc2)=C/C(=C/C=C2C(=O)c3ccccc3C2=O)O1 the results were Luc counter inconclusive, FLuc counter inconclusive, Rab9 promoter act -1.7%, NPC1 prom act -2.0%, SMN2 splice enh -56.5% and ELG1 genotoxic -6.3%.
COc1cc(/C=C2/N=C(c3ccccc3F)OC2=O)cc(Cl)c1OS(C)(=O)=O was read as Luc counter 0.3%, FLuc counter 8.49µM*, Rab9 promoter act -1.0%, NPC1 prom act -4.5%, SMN2 splice enh 19.0% and ELG1 genotoxic -0.6%.
Screening O=c1c2c3c(sc2ncn1/N=C/c1ccco1)CCCC3 returned Luc counter 1.7%, FLuc counter 0.4%[2.3 µM], Rab9 promoter act 8.7%, NPC1 prom act 10.3%, SMN2 splice enh inconclusive and ELG1 genotoxic 6.6%.
`O=C(CCN1C(=O)/C(=C\C=C\c2ccccc2)SC1=S)Nc1ccc(C(=O)O)cc1` gave FLuc counter 0.953µM*, Rab9 promoter act 29.2%, NPC1 prom act inconclusive and ELG1 genotoxic inconclusive.
Screening CCOc1ccc(/C=N/Nc2cc(C)nc(N3CCOCC3)n2)cc1 returned FLuc counter 1.35µM*, Rab9 promoter act 19.3%, NPC1 prom act 22.6% and ELG1 genotoxic 3.4%.
CCOc1ccc(CNC(=O)Nc2ccc3c(c2)N(C)C(=O)c2ccccc2S3)cc1 was read as FLuc counter -4.5%.
Cc1nc2ccc(NC(=O)CCS(=O)(=O)c3ccccc3)cc2s1 was read as Luc counter 0.9%, FLuc counter inconclusive, Rab9 promoter act 27.8%, NPC1 prom act 24.3%, SMN2 splice enh 15.8µM* and ELG1 genotoxic 14.8%.
O=C(Nc1ccc(O)c(-c2nc3ccccc3s2)c1)c1cccs1 was read as Luc counter -0.3%, FLuc counter inconclusive, Rab9 promoter act -1.0%, NPC1 prom act 7.5%, SMN2 splice enh 15.2% and ELG1 genotoxic 2.7%.
For COC(=O)c1ccc(CSc2nnc(N)s2)cc1 the results were Luc counter 1.3%, FLuc counter inconclusive, Rab9 promoter act inconclusive, NPC1 prom act inconclusive, SMN2 splice enh 7.2% and ELG1 genotoxic 29.8%.
`Nc1cc(-c2ccc(Br)cc2)nn1Cc1ccccc1` gave Luc counter -3.1%, FLuc counter 16.9µM*, Rab9 promoter act -16.6%, NPC1 prom act -10.0% and ELG1 genotoxic 6.7%.
Cc1cc(NC(=O)c2cccs2)ncc1NC(=O)c1cccc(F)c1 was read as Luc counter -10.3%, FLuc counter 19µM*, Rab9 promoter act 3.16µM*, NPC1 prom act 27.4%, SMN2 splice enh inconclusive and ELG1 genotoxic inconclusive.
`CSc1ccc(/C=N/n2c(C)nnc2C)cc1` gave Luc counter 3.0%, FLuc counter -4.1%, Rab9 promoter act -6.0%, NPC1 prom act -10.0%, SMN2 splice enh 10.4% and ELG1 genotoxic 9.9%.
Screening CN1CCN(c2ccc(NC(=O)c3ccc4c(c3)OCCO4)cc2)CC1 returned Luc counter 0.7%, FLuc counter 6.01µM*, Rab9 promoter act 3.16µM*, NPC1 prom act 2.24µM*, SMN2 splice enh 11.2µM* and ELG1 genotoxic 4.61µM*.
CC(=O)c1cccc(NC(=O)CSC(=O)c2ccccc2)c1 was read as Luc counter -0.4%, FLuc counter 16.9µM*, Rab9 promoter act 10.6%, NPC1 prom act 3.2%, SMN2 splice enh 17.1% and ELG1 genotoxic 1.2%.
`Fc1ccccc1N1CCN(Cc2cc(-c3ccccc3)on2)CC1` gave FLuc counter 2.0%, Rab9 promoter act 2.0%, NPC1 prom act -5.9% and ELG1 genotoxic -5.3%.
Screening Cc1ccc(-c2cc(-c3ccccc3C)[nH]n2)c(O)c1 returned Luc counter -5.2%, FLuc counter 10.7µM*, Rab9 promoter act 3.55µM*, NPC1 prom act 3.98µM*, SMN2 splice enh -40.8% and ELG1 genotoxic inconclusive.
